Compound activity from PubChem BioAssay.
BAZ2B block: blocks human BAZ2B. Potency, µM (top dose mostly 114 µM), for the others: top-dose activity change, negative = inhibition, usual class: inhibitors. AlphaScreen BAZ2B-H3K14Ac peptide displacement. Q9UIF8. 4.4% of 360,000 active; note: potency is the fitted concentration of half-maximal effect; % is set by controls: 0 for no effect and ±100 for the full control effect; nearly all actives have a fitted effect of over 60% in size
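Inhibition is scored as reduced AlphaScreen emission. The BAZ2B/b-H3(5-23)K14Ac complex (50 nM each) in PBS pH 7.4, 0.01% Tween-20 meets compound (up to 110 uM) for 30 min at RT before bead addition.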
JMJD2A Tudor inh: inhibitors of human JMJD2A Tudor domain | O75164 | AlphaScreen JMJD2A-Tudor / H3K4me3 peptide binding | AID 504339 | 4.4% of 390,000 active | Potency, µM (top dose mostly 114 µM), for the others: at the top dose activity change, negative = inhibition, hits mostly inhibitors; note: potency is the fitted concentration of half-maximal effect; % is set by controls: 0 for no effect and ±100 for the full control effect; nearly all actives have a fitted effect of over 50% in size
G9a block: blocks human histone lysine methyltransferase G9a; AID 504332; Q96KQ7; 8.8% of 350,000 active; G9a H3K9 monomethylation, AlphaScreen, 2 h; Potency, µM (highest dose often 102 µM), without a hit: at the top dose activity, negative = inhibition, actives largely listed as inhibitors; note: potency is the fitted concentration of half-maximal effect; % is set by controls: 0 for no effect and ±100 for the full control effect; nearly all actives have a fitted effect of over 75% in size
Target sequence (Q96KQ7 913-1193 limits assumed): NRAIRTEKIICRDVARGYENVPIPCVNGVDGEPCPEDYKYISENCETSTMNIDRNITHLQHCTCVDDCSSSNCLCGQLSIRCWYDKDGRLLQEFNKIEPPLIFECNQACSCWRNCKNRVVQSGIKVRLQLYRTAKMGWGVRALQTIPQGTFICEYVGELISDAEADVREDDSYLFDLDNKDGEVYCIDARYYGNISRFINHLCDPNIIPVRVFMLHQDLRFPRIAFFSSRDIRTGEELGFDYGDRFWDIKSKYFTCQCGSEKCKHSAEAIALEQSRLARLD
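Using a bead-based AlphaScreen, monomethylated H3K9 product from 2 h room-temperature reactions (G9a 20 nM, peptide 500 nM, SAM 20 uM) was detected with 0.5 ug/mL rabbit anti-H3K9me1 antibody.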
CtBP-E1A inh: blocks the CtBP interaction with E1A | AlphaScreen GST-E1A/His-CtBP binding, 1536-well; hits give low values | activity change, % (no concentration beside the values) | 0.49% of 340,000 active | AID 651724; in the data active = activity change below about -65%; inconclusive = mostly about -30% to -63%; note: % is set by controls: 0 for no effect and ±100 for the full control effect
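In 5 uL wells, 23 nL compound meets equimolar GST-E1A and His-CtBP (5X stock 125 nM each) for 2 h, 37 °C. Beads (5X, 50 ug/mL) then 1 h, 37 °C, dark.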
Six1-Eya2 blk: inhibitors of human Six1/Eya2 interaction | 0.56% of 360,000 active | AID 651725 | activity change, % (concentration not given with the values) | AlphaScreen GST-Six1/His-Eya2 binding, biochemical; hits give low values; in the data active = activity change below about -65%; inconclusive = mostly about -30% to -63%; note: % is set by controls: 0 for no effect and ±100 for the full control effect
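AlphaScreen with GST-Six1 and His-Eya2 (5X mix: 250 nM and 500 nM), glutathione donor and nickel acceptor beads; buffer 50 mM Tris pH 8.0, 300 mM NaCl, 1 mM TCEP; 1 h at 37 C in the dark.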
HP1b chromo inh: HP1-beta chromodomain-methylated histone interaction inhibition; P83916; AlphaScreen HP1-beta / biotin-H3K9me3 peptide binding; Potency, µM (top dose mostly 114 µM), for inactives: at the top dose activity change, negative = inhibition, actives largely listed as inhibitors; 0.56% of 390,000 active; AID 540317; note: potency is the fitted concentration of half-maximal effect; nearly all actives have a fitted effect of over 70% in size
Target sequence (P83916 whole entry, looked up): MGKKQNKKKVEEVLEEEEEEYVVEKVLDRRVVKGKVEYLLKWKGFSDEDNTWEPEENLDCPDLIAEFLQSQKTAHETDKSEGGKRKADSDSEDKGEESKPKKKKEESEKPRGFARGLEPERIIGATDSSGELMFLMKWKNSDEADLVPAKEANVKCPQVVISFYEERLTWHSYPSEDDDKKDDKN
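HP1-beta protein (50 nM final) preincubated 30 min at room temperature with biotinylated H3(1-18)K9me3 peptide (50 nM) in PBS pH 7.4, 0.01% Tween-20, then compound added for 30 min. AlphaScreen streptavidin donor/nickel chelate acceptor beads (10 ug/mL final), 30 min dark, luminescence read.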
Numbers without * were called inactive; [ ] = dose if it differs, or a comment. Shown are actives, neighbours in structure and some others; about 10% of the full set was active somewhere. Unless noted, calls come from the whole dose curve; as a rule, active = well fitted inhibition curve with a large enough effect; inconclusive = small, poorly fitted or top-dose-only effect; inactive = no such curve, though single readings can be large or run the other way.

How did CCOc1ccc(NC(=O)C2CCN(C(=O)N3CC(C)Oc4ccc(Cl)cc43)CC2)cc1 (centres undefined) do in these assays?
BAZ2B block: 79µM*; JMJD2A Tudor inh: inconclusive; G9a block: inconclusive; HP1b chromo inh: -10%

How did COc1ccc(CCC(=O)NCc2nc3cccnc3n2Cc2ccc(F)cc2)cc1 do in these assays?
BAZ2B block: 1%; JMJD2A Tudor inh: -8%; G9a block: 16%[59 µM]; HP1b chromo inh: 9%[57 µM]

Results for CC(=O)N1CCc2cc(Br)cc(S(=O)(=O)N3CCC(C(=O)O)CC3)c21 ?
BAZ2B block: -30%; JMJD2A Tudor inh: -13%; G9a block: 50µM*; CtBP-E1A inh: 0; Six1-Eya2 blk: -21; HP1b chromo inh: 0%

What do the screens show for `Cc1ccc(C2NNC(=O)C2NC(=O)c2ccccc2)cc1` (centres undefined)?
BAZ2B block: -7%; JMJD2A Tudor inh: inconclusive; G9a block: 2.2µM*; CtBP-E1A inh: 7; Six1-Eya2 blk: 9; HP1b chromo inh: 1%

Results for CCN(CC)c1cc(C)c2ccccc2n1 ?
BAZ2B block: -1%; JMJD2A Tudor inh: inconclusive; G9a block: 1.1µM*; CtBP-E1A inh: 4; Six1-Eya2 blk: 14; HP1b chromo inh: 36%

Results for COc1ccc2nc(NC(=O)c3cc(=O)c4cc(C)c(C)cc4o3)sc2c1 ?
BAZ2B block: -4%; JMJD2A Tudor inh: -15%; G9a block: -5%[59 µM]; HP1b chromo inh: 6%

What do the screens show for `Cc1ccc(OCC(=O)Nc2ccc(OCc3cc(=O)n4cccc(C)c4n3)cc2)cc1C`?
BAZ2B block: 8%; JMJD2A Tudor inh: -14%; G9a block: 0%[59 µM]; HP1b chromo inh: 26%[57 µM]

How did Cc1c(Nc2scc(-c3ccccc3)[n+]2-c2ccccc2)c(=O)n(-c2ccccc2)n1C do in these assays?
BAZ2B block: 50µM*; JMJD2A Tudor inh: 56µM*; G9a block: 28µM*; CtBP-E1A inh: 4; Six1-Eya2 blk: -10; HP1b chromo inh: inconclusive

What do the screens show for `C/C=C/c1ccc(OCCn2cncn2)c(OC)c1`?
BAZ2B block: 50µM*; JMJD2A Tudor inh: 40µM*; G9a block: 14µM*; CtBP-E1A inh: -1; Six1-Eya2 blk: 0; HP1b chromo inh: inconclusive

How did COc1cccc(/C=N/NC(=O)CNC(=O)C2COc3ccccc3O2)c1O (centres undefined) do in these assays?
BAZ2B block: 11%; JMJD2A Tudor inh: -15%; G9a block: 22%[59 µM]; CtBP-E1A inh: -83*; Six1-Eya2 blk: inconclusive; HP1b chromo inh: 41%

How did Nc1nc2sc3c(c2cc1C(=O)NCC(=O)O)CCCC3 do in these assays?
BAZ2B block: -14%; JMJD2A Tudor inh: -12%; G9a block: inconclusive; CtBP-E1A inh: -1; Six1-Eya2 blk: -1; HP1b chromo inh: 35%

How did Cc1oc(-c2ccc(F)cc2)cc1-c1nn2c(-c3ccoc3C)nnc2s1 do in these assays?
BAZ2B block: 35µM*; JMJD2A Tudor inh: 89µM*; G9a block: inconclusive; CtBP-E1A inh: -28; Six1-Eya2 blk: -21; HP1b chromo inh: inconclusive

Results for CCc1ccc2[nH]c(O)c(N=NC3=NC(=O)CS3)c2c1 ?
BAZ2B block: 40µM*; JMJD2A Tudor inh: -4%[11.4 µM]; G9a block: inconclusive; CtBP-E1A inh: 0; Six1-Eya2 blk: -3; HP1b chromo inh: -11%

What do the screens show for `N#Cc1nc(-c2ccc(OCc3ccc(Cl)cc3)cc2)oc1N1CCCCC1`?
JMJD2A Tudor inh: -6%[57.1 µM]; HP1b chromo inh: 4%[57 µM]

How did CCCCCOc1ccc(/C=C/C(=O)Nc2sc(C(C)=O)c(C)c2C(=O)OCC)cc1OC do in these assays?
BAZ2B block: -2%; JMJD2A Tudor inh: -7%; G9a block: 15%[59 µM]; HP1b chromo inh: 46%

What do the screens show for `CCOC(=O)c1c(NC(=S)Nc2ccccc2)sc(C)c1C`?
BAZ2B block: 3%; JMJD2A Tudor inh: -6%; G9a block: inconclusive; CtBP-E1A inh: 25; Six1-Eya2 blk: -3; HP1b chromo inh: -25%
